Test results taken from PubChem BioAssay (Tox21).
Results filed as inconclusive are left out. Some compounds were tested as several samples or in several runs, with calls that do not always agree. Activity calls are given as the source filed them. Unless noted, calls follow the shape of the dose curve; as a rule, active = well fitted curve in the direction sought with a large enough effect in the repeat runs; inconclusive = weak or mixed curves; inactive = no such curve, though single readings can be large; an effect the other way counts as inactive or inconclusive.

Key:
[1] = qHTS assay to identify small molecule agonists of the sonic hedgehog signaling (Shh) pathway (AID 1259368; calls by dose curve;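 also: NIH/3T3-derived 3T3Gli1-Luc cells carrying a stable Gli1-driven firefly luciferase reporter; series mostly up to about 92 µM; nearly all actives have a fitted effect of over 15% in size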)
How it was run: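 Cells of a mouse NIH/3T3 clone stably expressing luciferase under the Gli1 transcriptional response element are exposed to test chemicals for 24 hr at 37 C. Pathway activation is detected as a rise in luminescence.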

[2] = qHTS assay to identify small molecule antagonists of the sonic hedgehog signaling (Shh) pathway (AID 1259369; calls by dose curve; also: nearly all actives have a fitted effect of over 45% in size; also: potency is read from the fitted curve at half-maximal effect)
How it was run: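 Cells are plated and held 4hr at 37 C, compounds (DMSO) are pinned in, conditioned medium is added to stimulate the pathway, and after 24hr luciferase reagent is added for 30min before luminescence is read.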

[3] = target: Estrogen receptor beta (Homo sapiens) (UniProt Q92731); assay: qHTS assay to identify small molecule agonists of the estrogen receptor beta (ER-beta) signaling pathway (AID 1259377; active = well fitted activation curve with a large enough effect in the signal ratio in the repeat runs, not every such curve was filed as active; the % refers to the signal ratio)
Estrogen receptor beta (Homo sapiens), sequence (Q92731 whole entry, looked up): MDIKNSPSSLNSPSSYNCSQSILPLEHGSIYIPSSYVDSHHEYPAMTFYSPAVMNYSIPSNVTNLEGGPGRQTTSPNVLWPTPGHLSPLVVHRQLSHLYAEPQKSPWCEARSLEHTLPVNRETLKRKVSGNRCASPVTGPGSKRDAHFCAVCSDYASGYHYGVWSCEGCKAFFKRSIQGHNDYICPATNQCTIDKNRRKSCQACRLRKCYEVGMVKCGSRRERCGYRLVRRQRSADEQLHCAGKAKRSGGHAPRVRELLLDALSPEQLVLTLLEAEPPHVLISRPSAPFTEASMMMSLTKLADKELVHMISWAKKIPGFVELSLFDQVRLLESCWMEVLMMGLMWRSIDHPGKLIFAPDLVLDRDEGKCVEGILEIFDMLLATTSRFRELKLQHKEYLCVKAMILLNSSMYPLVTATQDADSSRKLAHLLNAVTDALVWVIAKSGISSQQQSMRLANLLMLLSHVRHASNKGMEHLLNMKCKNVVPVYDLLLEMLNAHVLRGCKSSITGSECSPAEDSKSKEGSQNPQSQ
How it was run: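 ER-beta-UAS-bla HEK293T cells in medium with 2% charcoal-stripped FBS were exposed to compounds for 16 h at 37C. Beta-lactamase reporter activity was read as fluorescence after 2 h with LiveBLAzer B/G FRET substrate at room temperature.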

[4] = target: Estrogen receptor beta (Homo sapiens) (UniProt Q92731); assay: qHTS assay to identify small molecule antagonists of the estrogen receptor beta (ER-beta) signaling pathway (AID 1259378; active = well fitted inhibition curve with a large enough effect in the signal ratio in the repeat runs, not every such curve was filed as active; the % refers to the signal ratio)
How it was run: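 Antagonist mode: compounds added to beta-lactamase reporter HEK293T ER-beta-UAS cells stimulated with E2 (1nM final), 16 hr at 37C. LiveBLAzer B/G FRET substrate, 2 hours room temperature, fluorescence read-out.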

[5] = qHTS assay to identify small molecule agonists of the androgen receptor (AR) signaling pathway in the presence of an antagonist - cell viability counter screen (AID 1259379); also: nearly all actives have a fitted effect of over 25% in size; also: potency is read from the fitted curve at half-maximal effect
How it was run: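 Cytotoxicity is assessed by CellTiter-Fluor in MDA-kb2 cells carrying an MMTV-driven luciferase reporter. Cells receive 3.0uM nilutamide plus compounds at 15 concentrations and incubate 16 hr at 37C without CO2 before fluorescence reading.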

[6] = qHTS assay to identify small molecule agonists of the estrogen receptor beta (ER-beta) signaling pathway - cell viability counter screen (AID 1259380); also: nearly all actives have a fitted effect of over 30% in size
How it was run: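 Cytotoxicity is measured in parallel with the reporter screen: after 16 hr compound exposure at 37C and a 2 hr LiveBLAzer step, CellTiter-Glo is added to the same ER-beta-UAS-bla HEK293T wells and luminescence read after 30 min.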

[7] = qHTS assay to identify small molecule antagonists of the estrogen receptor beta (ER-beta) signaling pathway - cell viability counter screen (AID 1259382);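 also: HEK293T cells carrying ER-beta-UAS-bla reporter stimulated with estradiol; series mostly up to about 92 µM; nearly all actives have a fitted effect of over 55% in size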
How it was run: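 Cytotoxicity counter screen multiplexed with the beta-lactamase antagonist assay: GripTite HEK293T ER-beta-bla cells were treated 16 hr with test chemicals in the presence of 1nM 17-beta-estradiol, and viability was measured by CellTiter-Glo.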

[8] = target: Estrogen receptor (Homo sapiens) (UniProt P03372); assay: qHTS assay to identify small molecule agonists of the estrogen receptor alpha (ER-alpha) signaling pathway in the presence of an antagonist (AID 1259383; calls by dose curve; also: top concentration of the series differs between compounds; nearly all actives have a fitted effect of over 15% in size)
Estrogen receptor (Homo sapiens), sequence (P03372 whole entry, looked up): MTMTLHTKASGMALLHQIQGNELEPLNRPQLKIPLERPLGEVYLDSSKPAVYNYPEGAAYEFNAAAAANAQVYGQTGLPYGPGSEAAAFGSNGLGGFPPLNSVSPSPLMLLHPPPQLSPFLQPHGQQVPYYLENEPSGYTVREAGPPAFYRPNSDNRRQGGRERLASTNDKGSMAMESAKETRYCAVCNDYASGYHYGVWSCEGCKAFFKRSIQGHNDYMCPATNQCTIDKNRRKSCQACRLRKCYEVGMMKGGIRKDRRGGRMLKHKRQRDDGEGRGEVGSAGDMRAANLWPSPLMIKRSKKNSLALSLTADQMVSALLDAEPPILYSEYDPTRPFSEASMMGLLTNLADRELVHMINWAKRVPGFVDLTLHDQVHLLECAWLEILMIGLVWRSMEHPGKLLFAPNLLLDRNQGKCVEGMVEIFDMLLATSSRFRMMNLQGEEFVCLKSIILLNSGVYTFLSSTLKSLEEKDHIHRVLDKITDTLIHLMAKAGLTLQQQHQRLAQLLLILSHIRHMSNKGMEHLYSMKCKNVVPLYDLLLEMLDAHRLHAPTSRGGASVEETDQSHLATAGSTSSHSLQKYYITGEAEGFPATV
How it was run: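 Agonist-mode confirmation in the presence of the ER antagonist ICI-182,780 at 10.0nM final. Breast-derived VM7Luc4E2 reporter cells were exposed to compounds for 22hr, and ERE-driven luciferase was quantified by luminescence.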

[9] = qHTS assay to identify small molecule agonists or antagonists of the thyroid stimulating hormone receptor (TSHR) signaling pathway - wild type cell line counter screen (AID 1259384; calls by dose curve)
How it was run: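 Counter screen in untransfected Hek293: compounds (15-point titration, triplicate) plus phosphodiesterase inhibitor Ro20-1724 added after 18 h plating; 30 min RT. Intracellular cAMP via competitive d2/cryptate immunoassay, 1 h incubation.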

[10] = target: Thyrotropin receptor (Homo sapiens) (UniProt P16473); assay: qHTS assay to identify small molecule antagonists of the thyroid stimulating hormone receptor (TSHR) signaling pathway (AID 1259385; calls by dose curve; also: nearly all actives have a fitted effect of over 20% in size)
Thyrotropin receptor (Homo sapiens), sequence (P16473 whole entry, looked up): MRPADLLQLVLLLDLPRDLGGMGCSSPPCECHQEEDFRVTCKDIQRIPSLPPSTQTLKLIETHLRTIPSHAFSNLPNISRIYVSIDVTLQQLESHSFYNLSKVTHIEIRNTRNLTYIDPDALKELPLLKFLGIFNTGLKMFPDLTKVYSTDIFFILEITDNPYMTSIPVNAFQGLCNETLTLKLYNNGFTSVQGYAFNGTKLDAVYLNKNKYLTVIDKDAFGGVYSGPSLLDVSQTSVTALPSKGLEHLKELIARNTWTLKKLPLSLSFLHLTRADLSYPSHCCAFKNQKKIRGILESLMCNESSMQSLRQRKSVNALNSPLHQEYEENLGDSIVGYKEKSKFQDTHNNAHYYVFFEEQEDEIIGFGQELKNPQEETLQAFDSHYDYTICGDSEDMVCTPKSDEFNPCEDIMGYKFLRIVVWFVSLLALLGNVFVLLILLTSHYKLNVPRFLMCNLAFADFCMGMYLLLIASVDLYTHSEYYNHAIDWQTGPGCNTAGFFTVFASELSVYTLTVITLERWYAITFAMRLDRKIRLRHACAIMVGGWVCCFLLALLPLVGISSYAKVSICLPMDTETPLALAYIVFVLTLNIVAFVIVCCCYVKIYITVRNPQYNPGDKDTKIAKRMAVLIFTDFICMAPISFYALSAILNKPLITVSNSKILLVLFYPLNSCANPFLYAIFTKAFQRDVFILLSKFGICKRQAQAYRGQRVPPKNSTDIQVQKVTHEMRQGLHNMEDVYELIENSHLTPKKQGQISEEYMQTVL
How it was run: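 Antagonist mode: compound-treated TSHR-expressing HEK293 cells were stimulated with 1.5 ng/mL TSH (final) in presence of Ro20-1724 for 30 min at RT. HTRF cAMP detection after 1 h; each compound tested at 15 concentrations, triplicate.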

[11] = qHTS assay to identify small molecule agonists of the estrogen receptor alpha (ER-alpha) signaling pathway in the presence of an antagonist - cell viability counter screen (AID 1259386);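 also: cells exposed to compounds for 22 h at 37 °C before the viability read; nearly all actives have a fitted effect of over 30% in size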; also: potency is read from the fitted curve at half-maximal effect
How it was run: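 Cytotoxicity was measured in parallel with the ERE-luciferase agonist screen, in the same wells. The cells were VM7Luc4E2, which endogenously express ER-alpha, and treatment was with compounds plus 10.0nM ICI-182,780 for 22hr.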

[12] = target: Progesterone receptor (Homo sapiens) (UniProt P06401); assay: qHTS assay to identify small molecule agonists of the progesterone receptor (PR) signaling pathway (AID 1346784; calls by dose curve; also: nearly all actives have a fitted effect of over 30% in size; also: potency is read from the fitted curve at half-maximal effect)
Progesterone receptor (Homo sapiens), sequence (P06401 whole entry, looked up): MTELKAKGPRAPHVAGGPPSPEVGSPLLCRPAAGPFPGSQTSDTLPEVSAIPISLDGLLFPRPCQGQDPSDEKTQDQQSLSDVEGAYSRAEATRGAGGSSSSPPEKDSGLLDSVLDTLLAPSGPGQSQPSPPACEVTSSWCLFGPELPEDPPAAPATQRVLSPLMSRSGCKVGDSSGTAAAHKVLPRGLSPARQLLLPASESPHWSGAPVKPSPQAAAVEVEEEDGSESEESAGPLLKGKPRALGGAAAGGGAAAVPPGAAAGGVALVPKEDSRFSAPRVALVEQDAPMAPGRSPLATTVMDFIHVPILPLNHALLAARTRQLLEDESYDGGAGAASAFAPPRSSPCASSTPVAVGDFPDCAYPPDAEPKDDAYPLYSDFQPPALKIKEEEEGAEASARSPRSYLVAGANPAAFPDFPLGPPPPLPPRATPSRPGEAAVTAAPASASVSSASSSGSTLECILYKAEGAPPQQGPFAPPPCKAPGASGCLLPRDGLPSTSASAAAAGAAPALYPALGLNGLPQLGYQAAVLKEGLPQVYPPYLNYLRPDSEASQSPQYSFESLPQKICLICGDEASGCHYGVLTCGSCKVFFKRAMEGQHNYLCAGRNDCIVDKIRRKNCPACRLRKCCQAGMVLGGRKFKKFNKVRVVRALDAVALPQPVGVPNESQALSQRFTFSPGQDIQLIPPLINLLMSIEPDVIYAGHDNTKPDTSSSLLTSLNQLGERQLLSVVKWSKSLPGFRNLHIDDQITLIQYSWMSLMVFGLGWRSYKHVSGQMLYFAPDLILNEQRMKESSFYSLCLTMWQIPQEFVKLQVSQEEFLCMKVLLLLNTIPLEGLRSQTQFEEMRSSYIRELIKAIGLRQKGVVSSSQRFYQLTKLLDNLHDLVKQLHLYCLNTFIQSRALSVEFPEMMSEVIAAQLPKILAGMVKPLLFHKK
How it was run: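 PR-UAS-bla HEK 293T cells (beta-lactamase reporter under UAS) in 2% charcoal-stripped FBS, dosed with 23 nL compound after 6 hr, incubated 16hr at 37C. LiveBLAzer B/G FRET substrate added, fluorescence read after 2 hours.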

[13] = target: Progesterone receptor (Homo sapiens) (UniProt P06401); assay: qHTS assay to identify small molecule antagonists of the progesterone receptor (PR) signaling pathway (AID 1346795; active = well fitted inhibition curve with a large enough effect in the signal ratio in the repeat runs, not every such curve was filed as active; the % refers to the signal ratio)
How it was run: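 PR-UAS-bla HEK293T cells with beta-lactamase reporter under UAS control, in 2% charcoal-stripped FBS, treated with compounds plus 1 nM promegestone (R5020, final) for 16 hr at 37C. Read-out: FRET beta-lactamase substrate fluorescence after 2 hr at room temperature.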

[14] = qHTS assay to identify small molecule agonists of the progesterone receptor (PR) signaling pathway - cell viability counter screen (AID 1346799; calls by dose curve; also: nearly all actives have a fitted effect of over 45% in size)
How it was run: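 Counter screen in the PR-UAS-bla HEK293T wells (2% charcoal-stripped FBS, 16 h compound exposure at 37 C) after the bla read. CellTiter-Glo added, 30 min at room temperature, luminescence read as cell viability.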

[15] = qHTS assay to identify small molecule antagonists of the TGF-beta/Smad signaling pathway - cell viability counter screen (AID 1346824); also: nearly all actives have a fitted effect of over 50% in size
How it was run: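 Cytotoxicity counter-screen run in the same wells as the beta-lactamase Smad reporter read: CellTiter-Glo luminescence after 30 min at room temperature. HEK 293T SBE-bla cells had 5 hr compound exposure at 37 C with TGF-beta1 (0.25 ng/mL stock).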

[16] = qHTS assay to identify small molecule agonists of the TGF-beta/Smad signaling pathway - cell viability counter screen (AID 1346829); also: top concentration of the series differs between compounds; nearly all actives have a fitted effect of over 45% in size
How it was run: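 Luminescence from CellTiter-Glo, read after a 30 min room-temperature incubation, gives cell viability of SBE-bla HEK 293T cells treated 5 hr with compounds at 37 C.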

[17] = qHTS assay to identify small molecule agonists of the TGF-beta/Smad signaling pathway (AID 1346859; active = well fitted activation curve with a large enough effect in the signal ratio in the repeat runs, not every such curve was filed as active; the % refers to the signal ratio; also: series mostly up to about 77 µM)
How it was run: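 SBE-bla HEK293T cells plated overnight, then compound exposure for 5 h at 37 C. Beta-lactamase reporter read with LiveBLAzer B/G FRET substrate after 2 h at room temperature, fluorescence at 405 nm excitation, 460/530 nm emission.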

[18] = qHTS assay to identify small molecule antagonists of the progesterone receptor (PR) signaling pathway - cell viability counter screen (AID 1346798); also: series mostly up to about 92 µM; nearly all actives have a fitted effect of over 50% in size
How it was run: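 PR-UAS-bla HEK293T cells, 3,000/well in 2% charcoal-stripped FBS medium, dosed with compounds plus R5020 agonist and incubated 16 h at 37C. Viability then measured in the same wells by CellTiter-Glo luminescence after 30 min at RT.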

[19] = target: Thyrotropin-releasing hormone receptor (Homo sapiens) (UniProt P34981); assay: qHTS assay to identify small molecule antagonists of the thyrotropin-releasing hormone receptor (TRHR) signaling pathway (AID 1346877; active = well fitted inhibition curve with a large enough effect in the repeat runs, not every such curve was filed as active; also: series mostly up to about 51 µM)
Thyrotropin-releasing hormone receptor (Homo sapiens), sequence (P34981 whole entry, looked up): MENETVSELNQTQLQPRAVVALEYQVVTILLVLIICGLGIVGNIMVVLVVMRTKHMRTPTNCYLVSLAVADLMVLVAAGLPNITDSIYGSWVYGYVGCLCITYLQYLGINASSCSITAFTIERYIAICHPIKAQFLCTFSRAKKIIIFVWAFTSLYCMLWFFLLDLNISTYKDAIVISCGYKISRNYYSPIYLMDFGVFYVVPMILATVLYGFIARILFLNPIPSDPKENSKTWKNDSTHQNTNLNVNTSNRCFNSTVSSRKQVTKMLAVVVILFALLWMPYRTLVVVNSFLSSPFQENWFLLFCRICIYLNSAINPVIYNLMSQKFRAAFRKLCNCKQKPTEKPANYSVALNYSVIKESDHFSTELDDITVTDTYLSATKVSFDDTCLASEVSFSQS
How it was run: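 Antagonism is measured as suppression of the calcium response to 1 nM TRH in TRHR-HEK293 cells that have been dye-loaded for 2 h at 37 °C after overnight plating. Each compound is tested at 15 concentrations in triplicate.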

[20] = target: Androgen receptor (Homo sapiens) (UniProt P10275); assay: qHTS assay to identify small molecule agonists of the androgen receptor (AR) signaling pathway in the presence of an antagonist (AID 1259381; calls by dose curve; also: nearly all actives have a fitted effect of over 15% in size)
Androgen receptor (Homo sapiens), sequence (P10275 whole entry, looked up): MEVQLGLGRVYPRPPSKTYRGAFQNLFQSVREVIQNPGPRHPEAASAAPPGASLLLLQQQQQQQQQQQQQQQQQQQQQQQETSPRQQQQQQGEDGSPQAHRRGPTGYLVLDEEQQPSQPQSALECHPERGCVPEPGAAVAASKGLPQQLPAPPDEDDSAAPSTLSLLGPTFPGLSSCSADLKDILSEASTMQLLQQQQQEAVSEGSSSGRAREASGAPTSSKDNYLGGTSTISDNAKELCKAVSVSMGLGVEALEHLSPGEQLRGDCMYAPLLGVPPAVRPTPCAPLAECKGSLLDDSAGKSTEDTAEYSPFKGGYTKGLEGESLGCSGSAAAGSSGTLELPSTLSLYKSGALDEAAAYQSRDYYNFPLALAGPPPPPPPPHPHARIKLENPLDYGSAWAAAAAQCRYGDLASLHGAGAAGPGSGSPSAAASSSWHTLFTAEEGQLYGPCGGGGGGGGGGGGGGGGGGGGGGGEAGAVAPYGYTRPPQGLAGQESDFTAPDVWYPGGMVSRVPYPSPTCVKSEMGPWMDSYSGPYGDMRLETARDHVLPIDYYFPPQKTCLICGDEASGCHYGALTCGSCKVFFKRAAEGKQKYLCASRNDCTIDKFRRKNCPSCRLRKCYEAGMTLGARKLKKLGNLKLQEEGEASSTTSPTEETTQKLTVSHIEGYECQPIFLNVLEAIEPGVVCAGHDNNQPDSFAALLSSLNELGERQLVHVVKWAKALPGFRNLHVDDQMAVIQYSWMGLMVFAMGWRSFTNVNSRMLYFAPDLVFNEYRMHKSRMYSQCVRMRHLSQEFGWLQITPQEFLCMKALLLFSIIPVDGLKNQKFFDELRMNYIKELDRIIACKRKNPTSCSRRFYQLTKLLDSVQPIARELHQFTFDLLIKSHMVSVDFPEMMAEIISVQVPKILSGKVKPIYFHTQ
How it was run: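 Agonist-mode confirmation screen: human MDA-kb2 cells stably expressing luciferase under an MMTV promoter bearing AR and GR response elements, co-treated with 3.0uM nilutamide (final). Luminescence measured after 16hr compound incubation.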

Measured: Potency

C=C(C)C(=O)OCC(CC)CCCC (configuration not stated)
inactive: [1] | [2] | [3] | [4] | [6] | [7] | [8] | [9] | [10] | [11] | [12] | [13] | [14] | [15] | [16] | [17]
55.5 µM (active) and inactive: [5]

O=[N+]([O-])c1ccc(Cl)cc1
inactive: [1] | [3] | [4] | [5] | [6] | [7] | [9] | [10] | [11] | [12] | [13] | [18] | [14] | [15] | [16] | [17] | [19]
42.9 µM (active) and inactive: [2]

Nc1cc(Cl)cc(Cl)c1
inactive: [1] | [2] | [3] | [4] | [5] | [6] | [7] | [9] | [10] | [11] | [12] | [13] | [18] | [14] | [15] | [16] | [17] | [19]

Nc1ncc([N+](=O)[O-])s1
54.9 µM (active) and inactive: [11]
inactive: [1] | [2] | [3] | [4] | [5] | [6] | [7] | [8] | [9] | [10] | [12] | [13] | [18] | [14] | [15] | [16] | [17]

CN1C(=O)CCS(=O)(=O)C1c1ccc(Cl)cc1 (configuration not stated)
inactive: [1] | [2] | [3] | [4] | [5] | [6] | [7] | [9] | [10] | [11] | [12] | [13] | [18] | [14] | [15] | [16] | [17]

NNc1ccccc1
inactive: [1] | [2] | [3] | [4] | [5] | [6] | [7] | [9] | [10] | [11] | [12] | [13] | [18] | [14] | [15] | [16] | [17]

CC(C)c1cccc(C(C)C)c1O
inactive: [1] | [2] | [3] | [4] | [5] | [6] | [20] | [7] | [8] | [9] | [10] | [11] | [12] | [13] | [18] | [14] | [15] | [16] | [17] | [19]

Nc1cccc(Cl)c1
inactive: [1] | [2] | [3] | [4] | [5] | [6] | [7] | [8] | [9] | [10] | [11] | [12] | [13] | [18] | [14] | [15] | [16] | [17]

OC[C@@H](O)[C@H]1O[C@@H]2O[C@H](C(Cl)(Cl)Cl)O[C@@H]2[C@H]1O
inactive: [1] | [2] | [3] | [4] | [5] | [6] | [7] | [8] | [9] | [10] | [11] | [12] | [13] | [18] | [14] | [15] | [16] | [17] | [19]

CN(C)NC(=O)CCC(=O)O
inactive: [1] | [2] | [3] | [4] | [5] | [6] | [7] | [9] | [10] | [11] | [12] | [13] | [18] | [14] | [15] | [16] | [17]

Cc1ccc(O)c(C)c1
inactive: [1] | [2] | [3] | [4] | [5] | [6] | [7] | [8] | [9] | [10] | [11] | [12] | [13] | [18] | [14] | [15] | [16] | [17] | [19]

Cc1cccc(N)c1C
15.9 µM (active) and inactive: [12]
inactive: [1] | [2] | [3] | [4] | [5] | [6] | [7] | [8] | [9] | [10] | [11] | [13] | [18] | [14] | [15] | [16] | [17] | [19]

Nc1ccc([As](=O)(O)O)cc1
inactive: [1] | [2] | [3] | [4] | [5] | [6] | [7] | [8] | [9] | [10] | [11] | [12] | [13] | [18] | [14] | [15] | [16] | [17] | [19]

N#Cc1ccccn1
inactive: [1] | [2] | [3] | [4] | [5] | [6] | [7] | [8] | [9] | [10] | [11] | [12] | [13] | [18] | [14] | [15] | [16] | [17] | [19]

CCCCC(CC)C(=O)Cl (configuration not stated)
inactive: [1] | [2] | [3] | [4] | [5] | [6] | [7] | [8] | [9] | [10] | [11] | [12] | [13] | [18] | [14] | [15] | [16] | [17] | [19]

COP(=S)(OC)SCN1C(=O)c2ccccc2C1=O
active: [2] 54.5 µM
inactive: [1] | [3] | [4] | [5] | [6] | [7] | [9] | [10] | [11] | [12] | [13] | [18] | [14] | [15] | [16] | [17] | [19]
